Compound activity deposited in PubChem BioAssay by National Center for Advancing Translational Sciences (NCATS).
Most compounds without a hit are left out; they make up all but 3.2% or so of the library.
RE007 growth inh = less growth of the S. pombe RE007 Vpr strain; S. pombe RE007 Vpr strain, BacTiter-Glo ATP luminescence, 24 h; 0.21% of 360,000 active; Potency, µM (titrated, usually from 92.2 µM), for inactives: at the highest dose activity change, negative = less growth, actives largely listed as inhibitors; active = well fitted falling curve with a large enough effect; inconclusive = small, poorly fitted or top-dose-only effect; inactive = no such curve, though single readings can be large or run the other way; also: nearly all actives have a fitted effect of over 50% in size
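Fission yeast strain RE007, carrying one chromosomally integrated HIV-1 vpr copy, was seeded at OD 0.01 in PMG+AL medium with 23 nL pinned compound. After 24 h at 30 °C and 99% humidity, viability was read by BacTiter-Glo luminescence.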
TbPYK inhibitor = blocks Trypanosoma brucei pyruvate kinase; Q57TT1; Potency, µM (top dose mostly 76.8 µM), inactives show at the top dose activity, negative = inhibition, actives largely listed as inhibitors; TbPYK enzyme, Kinase-Glo Plus ATP luminescence, 45 min; 0.12% of 410,000 active; also: nearly all actives have a fitted effect of over 50% in size
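T. brucei PYK with substrate was exposed to pin-transferred compounds across a concentration series, then started with 130 uM ADP (final). After 45 min at room temperature, Kinase-Glo Plus luminescence was read, normalized and curve-fitted.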
AMA1-RON2 inh = AMA1-RON2 (P. falciparum) interaction inhibition. Potency, µM (doses to about 58.2 µM), for the others: at the highest dose activity change, negative = inhibition, hits mostly inhibitors. AlphaScreen AMA1-biotinylated RON2 peptide binding. AID 720542. 0.2% of 360,000 active;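 also: 0% = vehicle wells and -100% = peptide control; nearly all actives have a fitted effect of over 45% in size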
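AMA1 (3D7) with his tag at 25 nM final met compounds first, then biotinylated RON2 peptide at 25 nM; detection used donor plus acceptor beads, 10 µg/mL apiece, read by AlphaScreen after 30 min at room temperature.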
LmPK inh = blocks Leishmania mexicana pyruvate kinase activity | purified LmPK, Kinase-Glo ATP luminescence, 1 h | 0.37% of 290,000 active | Q27686 | Potency, µM (top dose mostly 57.5 µM), for inactives: at the highest dose activity change, negative = inhibition, hits mostly inhibitors
Target sequence (Q27686 whole entry, looked up): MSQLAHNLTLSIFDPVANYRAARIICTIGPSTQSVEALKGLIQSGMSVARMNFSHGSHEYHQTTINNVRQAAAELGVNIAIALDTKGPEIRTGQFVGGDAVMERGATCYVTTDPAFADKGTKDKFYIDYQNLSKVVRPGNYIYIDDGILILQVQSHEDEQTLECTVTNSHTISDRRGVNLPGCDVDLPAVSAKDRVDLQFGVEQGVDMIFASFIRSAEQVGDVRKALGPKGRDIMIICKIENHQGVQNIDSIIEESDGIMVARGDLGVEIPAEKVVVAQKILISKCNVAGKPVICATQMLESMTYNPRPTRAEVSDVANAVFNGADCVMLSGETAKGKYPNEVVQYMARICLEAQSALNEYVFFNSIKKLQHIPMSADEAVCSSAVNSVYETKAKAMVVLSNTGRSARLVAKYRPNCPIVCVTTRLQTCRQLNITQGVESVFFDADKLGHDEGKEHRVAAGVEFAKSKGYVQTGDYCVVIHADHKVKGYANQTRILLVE
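Purified LmPK (0.1 nM) with 0.5 mM PEP and 0.1 mM ADP in imidazole buffer pH 7.2 with MgCl2/KCl, 1 h at room temperature. ATP formed was read by luciferase luminescence and normalized to no-enzyme and uninhibited controls.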
Sm TGR inh = S. mansoni TGR enzyme inhibition; purified TGR, DTNB reduction, TNB absorbance 405 nm; 3% of 360,000 active; Potency, µM (doses to about 114 µM), inactives show at the top dose activity change, negative = inhibition, most hits filed as inhibitors; Q962Y6; also: nearly all actives have a fitted effect of over 60% in size
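Kinetic colorimetric format: TGR-catalysed, NADPH-driven DTNB reduction monitored via TNB absorbance. Enzyme dispensed at 20 nM; compound exposure 15 min at room temperature before reaction start.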
* = called active by the depositor; ? = inconclusive; · = not tested or not shown; [ ] = dose if it differs, or a comment. Unless noted, calls follow the shape of the dose curve; as a rule, active = well fitted curve in the direction sought with a large enough effect; inconclusive = small, poorly fitted or top-dose-only effect, or another doubt; inactive = no such curve, though single readings can be large; an effect the other way counts as inactive or inconclusive. Unless noted, % is scaled to controls: 0 for no effect and ±100 for the full control effect; potency is read from the fitted curve at half-maximal effect.

SMILES	RE007 growth inh	TbPYK inhibitor	AMA1-RON2 inh	LmPK inh	Sm TGR inh
O=c1c(Cl)c(N2CCCCC2)cnn1-c1nc2ccccc2[nH]1	-14%	?	14%	14µM*	0%
CCc1ccc(OCC(=O)Nc2cc(-c3ccc(C)cc3)no2)cc1	·	-9%	·	·	-4%
O=C1N(Cc2cccnc2)C[C@@H]2C[C@@H](c3ccc4nonc4c3)N3CCC[C@@]123	0%	1%	-13%	-3%	28µM*
COc1cc2c(C(=O)NCc3ccc(C)o3)cn(CC(C)C)c(=O)c2cc1OC	4%	-10%	-2%	3%	10µM*
COc1ccccc1CNc1ccc(C(=O)O)cc1	7%	-2%	12%	-7%	0%
COCCn1c(-c2ccco2)nc2nc3ccccc3nc21	9%	-9%	-6%	-6%	7%
O=C(O)C1CSC(c2coc3ccccc3c2=O)N1 (centres undefined)	40µM*	-11%	2%	-2%	2.5µM*
Cc1cc(Cl)ccc1NNC(N)=S	16µM*	-6%	35%	3%	?
Cc1ccccc1NC(=O)/C(=C/c1ccccc1)c1ccccc1	1%	6%	6%	-4%	12%
CCOC(=O)[C@H]1[C@H]2COc3ccc(Cl)cc3[C@@H]2N2C(=O)CN(Cc3ccc(C)cc3)C(=O)[C@@]12C	-1%	2%	-4%	·	0%
Cc1cccc(CN2C(=O)c3ccccc3Sc3ccc(C(=O)NCc4cccs4)cc32)c1	·	2%	·	·	10%
COc1ccc(C2c3c(oc4ccccc4c3=O)C(=O)N2Cc2ccncc2)cc1 (centres undefined)	·	·	·	2%	6%
COc1ccc(/C=C/C(=O)Nc2ccc(OC)nc2)cc1	11%	-1%	?	-2%	7%
Cc1cccc(OCCOCCn2c(-c3ccc(Cl)cc3)nc3ccccc3c2=O)c1C	·	4%	·	·	2%
CCOC(=O)C1CCN(C(=O)Cn2c(-c3cccs3)cc3cc(Cl)ccc32)CC1	·	0%	·	·	2%
O=S(=O)(/N=C/c1c(O)ccc2ccccc12)c1ccccc1	-24%	-6%	-11%	-4%	40µM*
CN1C(C(=O)NCc2ccccc2)CC2Cn3c(nc4ccccc43)C21 (centres undefined)	22%	-1%	6%	3%	-8%
CN(c1ccccc1)S(=O)(=O)c1cccc(C(=O)OCC(=O)NCc2ccccc2)c1	1%	-1%	7%	·	·
C[N+]1(CCF)[C@@H]2CC[C@@H]1CC(OC(=O)C(O)(c1ccccc1)c1ccccc1)C2 (some centres undefined)	·	-5%	·	·	·
COc1ccc(O)c(C(=O)c2cnn(S(=O)(=O)c3ccc(C)cc3)c2)c1	-11%	5%	-3%	·	35µM*
COc1ccc(OC)c(S(=O)(=O)ON2C(=O)c3ccccc3C2=O)c1	16%	-28%	3%	?	0.63µM*
Cc1cccc(CS(=O)(=O)Cc2ccc(C(=O)N3CCC4(CC3)OCCO4)o2)c1	1%	4%	44%	-9%	?
COc1ccccc1Nc1ccc2c(O)cc(S(=O)(=O)O)cc2c1	-3%	?	20µM*	·	·
CCCNC(=O)C1CC2Cn3c(nc4ccccc43)C2N1C (centres undefined)	3%	-6%	-11%	·	40µM*
O=c1[nH]c2ccc(N=Cc3c(O)ccc4cc(Br)ccc34)cc2[nH]1	-16%	-9%	-5%	-4%	32µM*
SMILES	RE007 growth inh	TbPYK inhibitor	AMA1-RON2 inh	LmPK inh	Sm TGR inh
COc1ccc(S(=O)(=O)Cc2ccc(C(=O)N3CCOCC3)o2)cc1	11%	-4%	13%	-1%	28µM*
COC(=O)N1CCCc2cc(S(=O)(=O)NCc3ccccc3)ccc21	·	-9%	·	·	-7%
COc1ccccc1NC(=O)c1nn(C)c2c1CS(=O)(=O)c1ccccc1-2	·	2%	·	·	2%
Cn1c(=O)n(C)c2cc(N3CCOCC3)c(NC(=O)c3ccc(Cl)cc3)cc21	·	0%	·	·	0%
CCc1ccc(S(=O)(=O)/N=C2\C=C(Nc3ccc(O)cc3)C(=O)c3ccccc32)cc1	-27%	?	25µM*	-19%	-22%
CN(C)c1cc[n+](CC(=O)Nc2ccccc2C(F)(F)F)cc1	-11%	3%	13%	-1%	-7%
CCCCCC(=O)N1CCN(CCN=CC2=C(O)CC(c3ccc(OC)cc3)CC2=O)CC1 (centres undefined)	-13%	-8%	-3%	2%	50µM*
O=C(O)c1ccc(NC2=C/C(=N/S(=O)(=O)c3ccccc3)c3ccccc3C2=O)cc1	?	-29%	?	-15%	20µM*
Cc1ccc(-n2c(-c3ccc(Cl)cc3)n[nH]c2=S)c(C)c1	16%	5µM*	76%	20µM*	8%
Cc1ccc2nc(N(Cc3cccnc3)C(=O)CCS(=O)(=O)c3ccccc3)sc2c1	·	-5%	·	·	?
C(=C1NCCN1)c1cccc2ccccc12	·	5%	·	·	·
COc1cccc(NC(=O)C2CC(=O)n3cnnc3S2)c1 (centres undefined)	35µM*	-8%	?	5%	0.63µM*
O=c1[nH]c(=O)n(-c2cccc(F)c2)c(O)c1/C=C1\C=Nc2ccccc21	8%	-4%	-1%	-1%	35µM*
O=C(CSc1ccc(Cl)cc1)c1ccco1	-25%	-30%	-26%	2%	5.6µM*
CC1(O)CCC2C3CCC4=CC(=O)CCC4(C)C3(F)C(O)CC21C (centres undefined)	·	-3%	·	·	·
O=C(c1coc(=O)c(Br)c1)N1CCCc2ccccc21	-10%	-8%	?	6%	22µM*
Cc1ccc(C(=O)/C=C/c2ccco2)c(O)c1	-21%	-27%	5%[2.32 µM]	-3%	45µM*
COc1cc(C(=O)Nc2ccc(C(=O)O)cc2)ccc1OC(C)=O	-12%	-4%	-10%	25µM*	-1%
CCOC(=O)C1=C(C)OC(N)=C(C#N)C1c1cc(C)sc1C (centres undefined)	4%	-2%	-2%	-1%	22%
O=C(COc1ccc(Nc2ccccc2)cc1)Nc1ccncc1	-10%	-12%	?	·	45µM*
COc1ccc(-c2cc(C(=O)N3CCCC(C(F)(F)F)C3)c3ccccc3n2)cc1 (centres undefined)	-7%	-11%	2%	·	1%
O=C(NCCSc1ccc(Cl)cc1)c1ccco1	?	-13%	13%	10%	-2%
COc1ccc(CNCc2ccc(C(=O)O)s2)cc1	·	-4%	·	·	-26%
COc1ccc(CCNC(=O)CCS(=O)(=O)c2cc(Br)cc3c2N(C(C)=O)CC3)cc1OC	·	0%	·	·	-10%
C=CCSc1nnc(Cc2cc(=O)[nH]c(=O)[nH]2)n1-c1cc(C)ccc1C	8%	1%	25%	2%	22µM*
CS(=O)(=O)N(Cc1cccc(CN(C(C(=O)O)c2ccccc2)S(C)(=O)=O)c1)C(C(=O)O)c1ccccc1 (centres undefined)	-9%	-15%	-9%	4%	5µM*
